# HT1080-NT tox – kills 2HG-producing HT-1080-NT fibrosarcoma cells; HT-1080-NT fibrosarcoma viability, CellTiter-Glo ATP luminescence, 48 h; 360,000 tested, 1.6% active; Potency, µM (titrated, usually from 46.1 µM), inactives show at the top dose activity, negative = less viability, hits mostly cytotoxic;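 also: NT is the 2HG producing partner of a matched IDH1 knockdown line; 0% = DMSO-treated cells and -100% = media-only wells without cells; nearly all actives have a fitted effect of over 55% in size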
#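 Compounds were tested in concentration-response format on HT-1080-NT cells for 48 hours at 37 degrees C. Cell viability came from CellTiter-Glo luminescence; curves were classified by r2, response magnitude and activity.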
# S2 tox – cell viability loss in ATXN counter-screen; S2 cells (HEK-293 line with an ATXN2-luciferase reporter) viability, CellTiter-Fluor protease fluorescence, 24 h; Potency, µM (series often up to 56.7 µM), actives largely listed as cytotoxic; 400,000 tested, 0.49% active; AID 651635; also: nearly all actives have a fitted effect of over 40% in size
# HepG2 tox – HepG2 cytotoxicity, counter-screen for TGF-b inhibitors; HepG2 CAGA-GFP viability, ATP luminescence, 18 h; Potency, µM (top dose mostly 46.1 µM), for inactives: at the top dose activity change, negative = cytotoxicity, usual class: cytotoxic; 410,000 tested, 0.76% active
#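 HepG2 CAGA-GFP cells (1000/well, DMEM with 1% FBS) received compound, then TGF-beta at 500 pg/mL final, and were incubated 18 hours at 37 degrees C. Viability was read by CellTiter-Glo luminescence. Media-only wells were set as complete cell-killing and DMSO as no toxicity.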
# ATXN2 expr inh – ATXN2 expression inhibition. HEK-293 ATXN2-luciferase reporter, luminescence, 24 h. Potency, µM (titrated, usually from 57 µM), for inactives: at the top dose activity change, negative = inhibition, hits mostly inhibitors. 360,000 tested, 0.72% active. AID 1745845; also: % is scaled to controls: 0 for no effect and ±100 for the full control effect; nearly all actives have a fitted effect of over 55% in size
#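 qHTS (up to 57 uM final) was run with 24 h compound exposure of reporter cells at 37 °C. Each well was multiplexed: SteadyGlo luminescence measured ATXN2-luciferase expression after a fluorogenic Gly-Phe-AFC viability readout (25 uM final).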
# HT1080 IDH1KD tx – toxicity to HT-1080 IDH1 knockdown cells (counter line) | HT-1080 IDH1 knockdown viability, ATP luminescence, 48 h | Potency, µM (titrated, usually from 46.1 µM), for inactives: at the highest dose activity, negative = toxicity, most hits filed as cytotoxic | 360,000 tested, 2% active | AID 686971;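 also: 0% = DMSO wells and -100% = cell-free medium wells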
#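 HT-1080-IDH1KD cells (IDH1 knocked down), 750/well in RPMI with 5% FBS, treated with compound 48 h at 37 degrees C. Viability by CellTiter-Glo luminescence, normalised to DMSO and no-cell wells; concentration-response curves classed.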
# TGFb SMAD3 inh – TGF-b pathway inhibition; Potency, µM (titrated, usually from 46.1 µM), for the others: top-dose activity, negative = inhibition, most hits filed as inhibitors; HepG2 CAGA-GFP TGF-b/SMAD3 reporter, GFP fluorescence, 18 h; TGF-beta stimulated, 500 pg/mL final; 410,000 tested, 1.2% active; AID 588855; also: % is scaled to controls: 0 for no effect and ±100 for the full control effect; nearly all actives have a fitted effect of over 65% in size
#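 Using HEPG2 CAGA-GFP reporter cells at 1000 cells/well, we pinned test compounds, stimulated with recombinant TGF-beta (500 pg/mL final) and measured total well GFP after 18 h.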
# Active calls of the source: *; i = inactive; ? = inconclusive; . = not tested or not shown; ! = not confirmed by another sample; [ ] = dose if it differs, or a comment. Rows were chosen to be rich in hits. Some 3.8% of all compounds tested hit in one or more screens of this group. Calls follow the shape of the dose curve; as a rule, active = well fitted curve in the direction sought with a large enough effect; inconclusive = small, poorly fitted or top-dose-only effect, or another doubt; inactive = no such curve, though single readings can be large; an effect the other way counts as inactive or inconclusive. Potency is read from the fitted curve at half-maximal effect.
SMILES,HT1080-NT tox,S2 tox,HepG2 tox,ATXN2 expr inh,HT1080 IDH1KD tx,TGFb SMAD3 inh
Cc1ccc(S(=O)(=O)N2CCCCC2CCNC(=O)C(=O)NCc2ccccc2)cc1 (stereo not given),7.3µM*,i,-3%,-15%,6.5µM*,-20%
CCNc1c(NC(=O)c2ccccc2OCC)c(=O)oc2ccccc12,.,i,-4%,14%,.,22%
CCOc1ccccc1N1CCN(Cc2cccc(OC)c2O)CC1,8%,i,7%,-5%,-24%,-24%
COC(=O)c1ccc(NC(=O)c2nc(SCc3ccccc3F)ncc2Cl)cc1,.,.,4%,.,.,-1%
Cc1ccc(OCCCCN2CCC(C)CC2)c(Br)c1,-8%,i,-8%,-21%,-16%,1%
CCN1CCN(Cc2ccc(NC(=O)c3cc(NC(=O)c4cnn(-c5ccccc5)c4N)cc(OC)c3)cc2C(F)(F)F)CC1,?,25µM*,-79%,?,18µM*,?
O=C1[C@H]2[C@H](C=CC[C@H]2C(=O)N2CCN(c3ccccc3)CC2)CCN1Cc1ccccc1,-3%,i,-9%,0%,0%,-11%
Cc1ccc(CSc2nc3c(cc2C#N)CCC3)cc1,19%,i,6%,6%,10%,7%
Fc1ccc(Nc2c3c(nc4ccccc24)CCC3)cc1,16µM*,?,-33%,-23%[11.3 µM],?,?
CC(NC(=O)Nc1ccc([N+](=O)[O-])cc1)C(c1ccccc1)N1CCOCC1 (stereo not given),-25%,i,-4%,6%[11.3 µM],12%,-4%
CCOc1ccc(NC(=O)Cn2c(=O)n(Cc3ccccc3)c(=O)c3sc4ccccc4c32)cc1,.,.,4%,.,.,11%
CCOC(=O)[C@]12CCCC=C1N(CCC1=CCCCC1)C(=O)[C@H](CC(=O)NCC1CCCCC1)C2,?,.,.,.,23µM*,.
N#CC1=C(N)N2C(=C(C#N)C1c1cccc(Br)c1)Nc1ccccc12 (stereo not given),?,.,-50%,?,?,3.2µM*
O=C(OCC(=O)N1CCCC1=O)c1nc(Cl)c(Cl)c(Cl)c1Cl,-7%,32µM*,-15%,?,?,-2%
CCN(CC)c1ccc(/C=N\NC(=O)c2cccc3cc[nH]c23)cc1,?,.,-4%,-5%,5.2µM*,-25%
CC(CC(c1ccccc1)c1ccccc1)NC(C)(C)C (stereo not given),.,i,.,.,.,.
COc1cc(NCCCCCCCN)c2ncccc2c1,-9%,i,-60%,-26%,0%,?
COc1ccnc(Oc2ccccc2)c1C(=O)N/C=N/OCc1ccc(F)cc1Cl,?,i,-49%,-33%,16µM*,?
Cc1ccc(/C(=C\CN2CCCC2)c2cccc(/C=C/C(=O)O)n2)cc1,.,i,.,.,.,.
Cc1cccc2c(N)c3c(nc12)CCCC3 (tested in a mixture with another compound),3%,?,-24%,?,-4%,-27%
O=C(Nc1ncccc1O)c1ccc(S(=O)(=O)Nc2ccccc2)cc1,13µM*,i,-19%,80%,9.2µM*,-6%
CC1CN(CC(=O)N2CCN(Cc3nccn3C)CC2)Cc2cc(Cl)ccc2O1 (stereo not given),.,i,.,.,.,.
N#C/C(=C/c1ccc(N2CCOCC2)o1)c1ccc(Cl)cc1,6.3µM*,i,-60%,-22%,3.5µM*,58%
COCCCn1c(=O)c2sccc2n(Cc2ccc(C)cc2)c1=O,2%,i,13µM*,-33%,-2%,1%
CC(C)(CN1CCCC1)NS(=O)(=O)c1ccc(Cl)cc1,-1%,i,-3%,-9%,0%,6%
SMILES,HT1080-NT tox,S2 tox,HepG2 tox,ATXN2 expr inh,HT1080 IDH1KD tx,TGFb SMAD3 inh
COc1ccccc1N(CC(=O)Nc1ccc2c(c1)OCO2)S(=O)(=O)c1ccc(C)cc1,.,i,-18%,14%,.,?
O=C(N/N=C/c1ccc(OCc2ccccc2)cc1)c1ccncc1,-19%,i,-1%,.,-4%,10%
S=C1NCN(Cc2cccnc2)CN1,-1%,i,9%,-22%,6%,-4%
CCOC(=O)c1c(-c2ccccc2)oc2ccc(OC(C)C(=O)O)cc12 (stereo not given),0%,i,15%,-12%,-6%,0%
O=C(N/N=C\c1c(O)ccc2ccccc12)c1ccc(S(=O)(=O)N2CCCCC2)cc1,?,.,19%,0.53µM*,?,0%
Oc1ccc(C[C@H]2CNCCN2CCC23CC4CC(CC(C4)C2)C3)cc1,16µM*,?,-92%,?,?,?
Cc1nc(C(F)(F)F)c(C(=O)N/N=C(\N)c2ccccn2)s1,?,?,-12%,?,16µM*,-21%

# Source: PubChem BioAssay (National Center for Advancing Translational Sciences (NCATS))
